Whole data set: some 33,000 sequences, median “E-score (-0.5 to 0.5)” near -0.043, cut for the highest 2% near 0.37. This is one part of a sample in which the highest values are shown more often than they occur.
Target: T1, Upc2 (UniProt Q12151)
T1 sequence: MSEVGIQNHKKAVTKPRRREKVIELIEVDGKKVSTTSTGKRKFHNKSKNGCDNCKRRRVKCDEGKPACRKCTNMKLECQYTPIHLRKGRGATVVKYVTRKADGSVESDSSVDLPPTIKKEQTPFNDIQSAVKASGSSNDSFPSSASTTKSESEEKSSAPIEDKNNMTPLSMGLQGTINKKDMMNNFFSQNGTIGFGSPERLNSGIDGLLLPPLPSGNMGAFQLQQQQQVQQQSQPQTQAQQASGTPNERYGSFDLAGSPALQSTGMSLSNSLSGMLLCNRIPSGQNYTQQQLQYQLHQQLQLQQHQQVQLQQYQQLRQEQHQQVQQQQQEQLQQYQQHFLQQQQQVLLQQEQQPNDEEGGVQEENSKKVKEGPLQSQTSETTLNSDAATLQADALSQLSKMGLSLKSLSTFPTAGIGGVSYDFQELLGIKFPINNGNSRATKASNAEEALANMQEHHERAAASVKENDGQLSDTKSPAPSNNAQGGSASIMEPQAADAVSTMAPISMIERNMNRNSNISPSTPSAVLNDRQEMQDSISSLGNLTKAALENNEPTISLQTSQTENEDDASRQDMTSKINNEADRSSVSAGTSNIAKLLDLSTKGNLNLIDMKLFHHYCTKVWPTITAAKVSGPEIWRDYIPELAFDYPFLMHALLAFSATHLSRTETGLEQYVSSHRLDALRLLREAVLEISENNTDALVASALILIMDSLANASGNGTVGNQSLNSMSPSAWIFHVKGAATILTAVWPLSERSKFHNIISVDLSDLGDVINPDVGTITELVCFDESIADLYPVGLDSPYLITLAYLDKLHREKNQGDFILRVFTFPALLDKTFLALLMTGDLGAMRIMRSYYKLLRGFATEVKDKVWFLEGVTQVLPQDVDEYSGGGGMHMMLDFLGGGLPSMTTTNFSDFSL
Assay: PBM E-score (8-mer binding enrichment) (E-score (-0.5 to 0.5)); higher = stronger / more preferred TF binding
Details: protein concentration: 200 nM; construct: GST-full length
Method: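 Universal 'all 10-mer' protein binding microarrays (Agilent AMADID 015681) probed with GST-tagged S. cerevisiae TFs (full-length or DBD) made by in vitro transcription/translation (PURExpress), about 100-200 nM. Bound TF was detected with fluorescent anti-GST. Each ungapped 8-mer (which stands for itself and its reverse complement) is scored by the PBM enrichment score (E-score), a modified Wilcoxon-Mann-Whitney statistic from -0.5 to +0.5, computed with the Universal PBM Analysis Suite. Scale: above 0.35 generally sequence-specific binding.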

| Sequence | PBM E-score |
| --- | --- |
| AGGAACGC | 0.114 |
| ACAGCGCT | 0.128 |
| AGCCGTAC | 0.346 |
| AGTAAAAG | 0.168 |
| TAACGGGA | 0.0733 |
| CTAGAGCA | -0.192 |
| AGTGAGTC | -0.211 |
| GTGAACTA | 0.142 |
| AAAGGTGT | 0.0174 |
| ACTACGAA | 0.185 |
| GACCCGAA | -0.0162 |
| AGACGAAC | 0.29 |
| CAGATTGG | -0.303 |
| GGATCGAA | 0.211 |
| CCCTCGTC | 0.122 |
| CCGCTTAA | 0.268 |
| ACCCTCTG | -0.236 |
| ATCAATCA | 0.0322 |
| AGGTACGA | 0.47 |
| ACACGAGA | 0.244 |
| CCGTTTAA | 0.466 |
| CTATACCC | 0.0307 |
| ACCACGTG | 0.0941 |
| CGCACTAC | -0.0438 |
| AATGGAGA | -0.179 |

| Sequence | PBM E-score |
| --- | --- |
| CAGAACGC | -0.0286 |
| ATATACCA | 0.0254 |
| ACGTTTTA | 0.188 |
| GGTAGTTA | -0.14 |
| GAGTAACC | 0.101 |
| CTTCGCTC | 0.208 |
| TGCAACAA | -0.117 |
| CACGAACC | 0.101 |
| AATGTACG | 0.36 |
| TCATCAGA | -0.187 |
| AGCCCTTC | -0.211 |
| ACGAGACC | 0.347 |
| ACGATTCA | 0.328 |
| CAACGATG | 0.0412 |
| GTTTACAA | 0.164 |
| ACACGGGA | -0.129 |
| AAGTCGTA | 0.416 |
| CCGTCGTC | 0.0861 |
| ATTCGTGC | -0.094 |
| TCGTAAAA | 0.481 |
| ATGTTTAA | 0.067 |
| GATCGATC | -0.03 |
| ACCGTACA | 0.39 |
| AACGTCGG | 0.176 |
| ACGACAGG | 0.359 |

| Sequence | PBM E-score |
| --- | --- |
| AGTACCAA | -0.0772 |
| ATACTCAT | -0.111 |
| CCCTACTA | -0.242 |
| CCGAGTCC | -0.0483 |
| AGAGGACG | -0.0919 |
| GCACGAAC | 0.25 |
| GCGAACGA | 0.418 |
| GTCGCATA | 0.375 |
| AGGTTCAA | -0.0255 |
| AGTTACGG | 0.0766 |
| ATCGTAAT | 0.287 |
| CGTCGTCC | -0.154 |
| AGTACTAC | 0.119 |
| CGCGTAGA | 0.165 |
| ACGAGGGA | 0.364 |
| GATACGAC | 0.468 |
| GAGGGCGC | -0.0991 |
| AGACGAAG | 0.0695 |
| CACGAGGA | 0.0675 |
| ATAGGTCC | -0.132 |
| AGTACAAC | -0.0045 |
| ACTCGTCC | -0.141 |
| GCATACAA | -0.0164 |
| AATACGCC | 0.00457 |
| GCTTACTA | -0.0799 |

| Sequence | PBM E-score |
| --- | --- |
| ATCAAAAC | 0.0147 |
| CATACGCA | 0.313 |
| AGAATAGC | -0.229 |
| CACGAAGC | 0.017 |
| GCACGCGA | -0.0589 |
| GTAAACTA | 0.172 |
| AACGAATT | 0.378 |
| AGACTGCG | -0.17 |
| CTTCGTCA | -0.0302 |
| AACATACG | 0.39 |
| ATCCGAGG | 0.18 |
| TACGAACA | 0.452 |
| GACGACGC | 0.0643 |
| CGTATAGC | 0.483 |
| ATTTACGA | 0.45 |
| CGAACGAC | 0.401 |
| ACTAAACC | 0.0385 |
| ATATCGTA | 0.427 |
| CATAAACG | 0.462 |
| CACGACAG | 0.0499 |
| CTCGTTCC | 0.479 |
| ACCGTTAT | -0.0125 |
| TGCTAGCA | -0.0249 |
| ACGAAGGA | 0.379 |
| CGGATACA | 0.201 |

| Sequence | PBM E-score |
| --- | --- |
| ATCGTTTC | 0.401 |
| ACCGATAA | 0.158 |
| AACTCCAC | 0.00868 |
| AAGAGGTC | -0.186 |
| CTAACGAA | 0.287 |
| CGACTTTC | 0.0358 |
| ATATACTG | 0.0777 |
| CCGCGTAC | 0.324 |
| GCCCTCGC | 0.219 |
| ACTTCGTC | 0.0529 |
| CCGAGGCA | -0.0905 |
| GGAAGCGA | 0.145 |
| TGAAATCA | -0.103 |
| ACCGTAAT | 0.0464 |
| CCAATGGC | -0.226 |
| GCACGTTA | 0.182 |
| ATACGGCA | 0.422 |
| ATACGACC | 0.474 |
| ATGATCTA | -0.00479 |
| CCCGTTTA | 0.456 |
| TCGTAAGA | 0.399 |
| ATTCGATA | 0.0034 |
| TGCAAGAA | -0.0985 |
| ACGAACCC | 0.301 |
| ACAGTCCT | -0.319 |

| Sequence | PBM E-score |
| --- | --- |
| ACTGCGCC | -0.147 |
| AGCCGAAG | -0.185 |
| GGTTAAAC | 0.232 |
| CTATCGTA | 0.43 |
| ATATAGCA | -0.0248 |
| ACCCACAC | 0.11 |
| AGCTCGTG | 0.107 |
| CTCTCTTC | -0.29 |
| CAAGCTTG | -0.233 |
| GGTAAACA | 0.111 |
| CACGAGAG | 0.0635 |
| AAGCGACT | 0.243 |
| AAGCTAGA | -0.166 |
| CTCGTACC | 0.481 |
| ATCGTACC | 0.455 |
| CGGAACAA | 0.0835 |
| GCAAACGA | 0.462 |
| CGGAAGTA | 0.0369 |
| GGTCGTGA | -0.0444 |
| CACGAGGC | 0.116 |
| ATACGGAG | 0.411 |
| ACTCGTCT | 0.167 |
| CGAACGCC | 0.0792 |
| CCTACTCC | -0.318 |
| CCGTTAAA | 0.33 |

| Sequence | PBM E-score |
| --- | --- |
| CTAGGTCA | -0.214 |
| GACGAGGA | -0.00176 |
| CTTCGTGA | 0.112 |
| CTCTACGA | 0.409 |
| ATATACAA | -0.0498 |
| GGTTCAGA | -0.186 |
| ACATCGTA | 0.425 |
| CAGTGCTA | -0.0362 |
| CCGTACGC | 0.308 |
| CTTCATAA | -0.121 |
| ACCCAACA | -0.221 |
| AACGATCG | 0.383 |
| AAAACGAC | 0.375 |
| TACGTACA | 0.341 |
| CACGATAA | 0.074 |
| ACCGAAAT | 0.141 |
| CTTAGGCA | -0.361 |
| TAATCGAA | 0.226 |
| CGTAACCA | 0.223 |
| ATTAACGG | 0.185 |
| CCTAAACA | -0.063 |
| AACGTTCG | 0.212 |
| ACCGTTTA | 0.458 |
| ACTAAACA | -0.109 |
| ACTTATTC | -0.0293 |
